From PubChem BioAssay AID1159580 (chemical genetic matrix, 2015)
Values joined by “and” are separate entries in the source; they are usually repeats but may differ in a detail not shown here. Identical values can stand only once. Hit rate of the full screen: of about 5,500 compounds, about 2,000 (36%) were called active. Roughly 18% stayed inconclusive and do not appear here. Rule as the data show it: active = normalized growth mostly below about 0.91 (no sharp cut-off); inconclusive = no clear call, values can overlap the other calls; inactive = mostly above about 0.92. The list shows a part of the results.

Test: chemical genetic growth profiling, strain panel (AID 1159580);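 also: tested at 20 µM; growth read once vehicle control cultures reached saturation at 30 °C; 1 = growth at the plate median or of vehicle wells; lower values mean less growth of the strain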
Settings: S. cerevisiae deletion strains, growth OD

Measured: normalized growth

NC(Cc1ccc(F)cc1)C(=O)O (configuration not stated)
inactive: locus YAL013W, strain DEP1, stronger effect = lower value 1.01 | locus YAL021C, strain ccr4, stronger effect = lower value 0.987 | locus YAL026C, strain drs2, stronger effect = lower value 1.03 | locus YAL030W, strain snc1, stronger effect = lower value 1.01 | locus YBL061C, strain skt5, stronger effect = lower value 1.03 | locus YBR009C, strain hhf1, stronger effect = lower value 1.03 | locus YBR021W, strain FUR4, stronger effect = lower value 0.99 | locus YBR023C, strain chs3, stronger effect = lower value 1.01 | locus YBR171W, strain sec66, stronger effect = lower value 1.03 | locus YBR229C, strain ROT2, stronger effect = lower value 1.01 | locus YBR231C, strain swc5, stronger effect = lower value 1.02 | locus YCL011C, strain gbp2, stronger effect = lower value 1.02 | locus YCL016C, strain dcc1, stronger effect = lower value 1.01 | locus YCL029C, strain bik1, stronger effect = lower value 1.03 | locus YCL061C, strain MRC1, stronger effect = lower value 1.01 | locus YCL069W, strain vba3, stronger effect = lower value 1.01 | locus YCR088W, strain abp1, stronger effect = lower value 1.02 | locus YDL005C, strain med2, stronger effect = lower value 1.01 | locus YDL035C, strain GPR1, stronger effect = lower value 1.01 | locus YDL040C, strain nat1, stronger effect = lower value 1 | locus YDL074C, strain BRE1, stronger effect = lower value 1.01 | locus YDL101C, strain DUN1, stronger effect = lower value 1.01 | locus YDL134C, strain PPH21, stronger effect = lower value 1.01 | locus YDL185W, strain tfp1, stronger effect = lower value 1.03 | locus YDL192W, strain arf1, stronger effect = lower value 1.02 | locus YDR001C, strain nth1, stronger effect = lower value 1.01 | locus YDR069C, strain doa4, stronger effect = lower value 1.02 | locus YDR101C, strain arx1, stronger effect = lower value 1.04 | locus YDR137W, strain rgp1, stronger effect = lower value 0.994 | locus YDR150W, strain NUM1, stronger effect = lower value 0.997 | locus YDR159W, strain sac3, stronger effect = lower value 1.02 | locus YDR162C, strain NBP2, stronger effect = lower value 1.02 | locus YDR195W, strain ref2 1.04 | locus YDR297W, strain sur2, stronger effect = lower value 1.02 | locus YDR318W, strain mcm21, stronger effect = lower value 1.02 | locus YDR334W, strain swr1, stronger effect = lower value 1.02 | locus YDR335W, strain msn5, stronger effect = lower value 1.02 | locus YDR388W, stronger effect = lower value 1.03 | locus YDR392W, strain spt3, stronger effect = lower value 0.923 | locus YDR502C, strain sam2, stronger effect = lower value 1.02 | locus YEL003W, strain gim4, stronger effect = lower value 1.02 | locus YEL037C, strain rad23, stronger effect = lower value 1.01 | locus YEL061C, strain CIN8 (second series), stronger effect = lower value 1.02 | locus YEL061C, strain CIN8, stronger effect = lower value 1 | locus YER015W, strain faa2, stronger effect = lower value 1.02 | locus YER016W, strain bim1, stronger effect = lower value 1.02 | locus YER110C, stronger effect = lower value 1.04 | locus YER111C, strain swi4, stronger effect = lower value 1.03 | locus YER155C, strain BEM2 (second series), stronger effect = lower value 1.04 | locus YER155C, strain BEM2, stronger effect = lower value 1 | locus YER167W, strain BCK2, stronger effect = lower value 1 | locus YFR010W, strain ubp6, stronger effect = lower value 1.01 | locus YGL078C, strain dbp3, stronger effect = lower value 1.02 | locus YGL086W, strain mad1, stronger effect = lower value 1 | locus YGL167C, strain pmr1, stronger effect = lower value 1.02 | locus YGL173C, strain kem1, stronger effect = lower value 1.02 | locus YGL227W, strain vid30, stronger effect = lower value 1.02 | locus YGL240W, strain doc1, stronger effect = lower value 1.03 | locus YGL248W, strain PDE1, stronger effect = lower value 1.02 | locus YGL253W, strain hxk2, stronger effect = lower value 1.04 | locus YGR135W, strain pre9, stronger effect = lower value 1.02 | locus YGR229C, strain SMI1, stronger effect = lower value 0.992 | locus YGR252W, strain gcn5, stronger effect = lower value 1.06 | locus YHR013C, strain ard1, stronger effect = lower value 1.01 | locus YHR027C, strain rpn1, stronger effect = lower value 1.01 | locus YHR030C, strain SLT2, stronger effect = lower value 1.01 and 1.02 | locus YHR079C, strain IRE1 (second series), stronger effect = lower value 1.03 | locus YHR079C, strain IRE1, stronger effect = lower value 1.02 | locus YHR094C, strain hxt1, stronger effect = lower value 1.02 | locus YHR129C, strain ARP1, stronger effect = lower value 1.01 | locus YHR142W, strain chs7, stronger effect = lower value 0.996 | locus YHR200W, strain rpn10, stronger effect = lower value 1.02 | locus YIL066C, strain RNR3, stronger effect = lower value 1.01 | locus YIL073C, strain SPO22, stronger effect = lower value 1.09 | locus YIL125W, strain kgd1, stronger effect = lower value 1.02 | locus YIR030C, strain dcg1, stronger effect = lower value 1.02 | locus YJL092W, strain hpr5, stronger effect = lower value 1.02 | locus YJL095W, strain BCK1 (second series), stronger effect = lower value 1.01 | locus YJL095W, strain BCK1, stronger effect = lower value 1.02 and 1.03 | locus YJL115W, strain asf1, stronger effect = lower value 1.01 | locus YJL129C, strain trk1, stronger effect = lower value 1.01 | locus YJL134W, strain LCB3, stronger effect = lower value 1 | locus YJL154C, strain vps35, stronger effect = lower value 1.01 | locus YJL164C, strain tpk1, stronger effect = lower value 0.966 | locus YJL166W, strain qcr8, stronger effect = lower value 1 | locus YJL168C, strain set2, stronger effect = lower value 1.01 | locus YJL187C, strain SWE1 (second series), stronger effect = lower value 1.03 | locus YJL187C, strain SWE1, stronger effect = lower value 1.02 | locus YJR043C, strain POL32, stronger effect = lower value 1 | locus YJR066W, strain TOR1, stronger effect = lower value 1 | locus YJR075W, strain HOC1, stronger effect = lower value 1.01 | locus YKL009W, strain mrt4, stronger effect = lower value 1 | locus YKL068W, stronger effect = lower value 1.01 | locus YKL085W, strain MDH1 (second series), stronger effect = lower value 1.02 | locus YKL085W, strain MDH1, stronger effect = lower value 1.02 | locus YKL160W, strain elf1, stronger effect = lower value 0.99 | locus YKR001C, strain vps1, stronger effect = lower value 1.01 | locus YKR026C, strain gcn3, stronger effect = lower value 1.03 | locus YKR091W, strain srl3, stronger effect = lower value 1.02 | locus YLL001W, strain dnm1, stronger effect = lower value 1 | locus YLL026W, stronger effect = lower value 1.01 | locus YLL041C, strain sdh2, stronger effect = lower value 1.01 | locus YLR027C, strain aat2, stronger effect = lower value 1.01 | locus YLR039C, strain RIC1, stronger effect = lower value 1.04 | locus YLR058C, strain SHM2, stronger effect = lower value 1.02 | locus YLR102C, strain apc9, stronger effect = lower value 1.03 | locus YLR113W, strain HOG1, stronger effect = lower value 1.03 | locus YLR221C, strain rsa3, stronger effect = lower value 0.993 | locus YLR258W, strain gsy2, stronger effect = lower value 1.02 | locus YLR262C, strain YPT6 (second series), stronger effect = lower value 0.997 | locus YLR262C, strain YPT6, stronger effect = lower value 1.06 | locus YLR268W, strain sec22, stronger effect = lower value 1.03 | locus YLR320W, strain mms22, stronger effect = lower value 1.02 | locus YLR330W, strain CHS5, stronger effect = lower value 1.01 | locus YLR342W, strain FKS1 (second series), stronger effect = lower value 0.979 | locus YLR342W, strain FKS1, stronger effect = lower value 1.02 | locus YLR357W, strain rsc2, stronger effect = lower value 1.01 | locus YLR370C, strain arc18, stronger effect = lower value 1.02 | locus YLR371W, strain rom2, stronger effect = lower value 1.02 | locus YLR384C, strain iki3, stronger effect = lower value 1.02 | locus YLR418C, strain cdc73, stronger effect = lower value 1.02 | locus YML016C, strain PPZ1, stronger effect = lower value 1 | locus YML032C, strain rad52, stronger effect = lower value 1.03 | locus YML120C, strain ndi1, stronger effect = lower value 1.01 | locus YML124C, strain tub3, stronger effect = lower value 1.02 | locus YMR058W, strain fet3, stronger effect = lower value 1.02 | locus YMR078C, strain ctf18, stronger effect = lower value 1.04 | locus YMR125W, strain sto1, stronger effect = lower value 1.04 | locus YMR129W, stronger effect = lower value 1.01 | locus YMR205C, strain PFK2, stronger effect = lower value 1.02 | locus YMR223W, strain ubp8, stronger effect = lower value 1.02 | locus YMR231W, strain pep5, stronger effect = lower value 1.02 | locus YMR263W, strain SAP30, stronger effect = lower value 1.01 | locus YMR307W, strain GAS1, stronger effect = lower value 1.05 | locus YNL067W, strain RPL9B, stronger effect = lower value 1.03 | locus YNL071W, strain lat1, stronger effect = lower value 1 | locus YNL128W, strain TEP1, stronger effect = lower value 1.04 | locus YNL183C, strain NPR1, stronger effect = lower value 0.969 | locus YNL209W, strain ssb2, stronger effect = lower value 1.02 | locus YNL233W, strain BNI4, stronger effect = lower value 1.02 | locus YNL248C, strain rpa49, stronger effect = lower value 0.982 | locus YNL250W, strain rad50, stronger effect = lower value 1.02 | locus YNL271C, strain bni1, stronger effect = lower value 1.04 | locus YNL298W, strain CLA4, stronger effect = lower value 1.02 | locus YNL307C, strain MCK1, stronger effect = lower value 1.03 | locus YNL322C, strain KRE1 (second series), stronger effect = lower value 1.01 | locus YNR049C, strain mso1, stronger effect = lower value 1.04 | locus YNR052C, strain pop2, stronger effect = lower value 1.02 | locus YOL012C, strain htz1 1.76 | locus YOL147C, strain pex11, stronger effect = lower value 1.03 | locus YOR001W, strain rrp6, stronger effect = lower value 1.01 | locus YOR061W, strain CKA2, stronger effect = lower value 1.02 | locus YOR069W, strain VPS5, stronger effect = lower value 1 | locus YOR070C, strain gyp1, stronger effect = lower value 1.01 | locus YOR080W, strain dia2, stronger effect = lower value 1.02 | locus YOR083W, strain WHI5, stronger effect = lower value 0.985 | locus YOR106W, strain vam3, stronger effect = lower value 0.992 | locus YOR136W, strain idh2, stronger effect = lower value 1.05 | locus YOR144C, strain elg1, stronger effect = lower value 1.02 | locus YOR184W, strain ser1, stronger effect = lower value 1.04 | locus YOR231W, strain MKK1, stronger effect = lower value 1.05 | locus YOR265W, strain rbl2, stronger effect = lower value 1.01 | locus YOR270C, strain vph1, stronger effect = lower value 1.02 | locus YOR290C, strain snf2, stronger effect = lower value 0.998 | locus YOR316C, strain cot1, stronger effect = lower value 1.02 | locus YPL051W, strain arl3, stronger effect = lower value 0.998 | locus YPL055C, strain LGE1, stronger effect = lower value 1.02 | locus YPL078C, strain atp4, stronger effect = lower value 0.988 | locus YPL106C, strain sse1, stronger effect = lower value 1.02 | locus YPL240C, strain hsp82, stronger effect = lower value 1.03 | locus YPL241C, strain CIN2, stronger effect = lower value 1 | locus YPL256C, strain CLN2, stronger effect = lower value 1.02 | locus YPR119W, strain clb2, stronger effect = lower value 1.02 | locus YPR141C, strain kar3, stronger effect = lower value 1.03 | locus YPR163C, strain tif3, stronger effect = lower value 1.04 | locus YPR167C, strain met16, stronger effect = lower value 1.03 | strain wtn01, stronger effect = lower value 1.03
